Reference: PubChem BioAssay AID1159580 (chemical genetic matrix, 2015)
Values joined by “and” are separate entries in the source; they are usually repeats but may differ in a detail not shown here. Equal entries are not always repeated. The campaign covered roughly 5,500 compounds. About 2,000 (36%) were called active. Inconclusive results (about 18%) are left out. No stated cut-off is given here; in the data, active means normalized growth mostly below about 0.91 (no sharp cut-off); inconclusive means no clear call, values can overlap the other calls; inactive means mostly above about 0.92. Some of the results follow.

Test: chemical genetic growth profiling, strain panel (AID 1159580);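 further: tested at 20 µM; growth read once vehicle control cultures reached saturation at 30 °C; 1 = growth at the plate median or of vehicle wells; lower values mean less growth of the strain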
Settings: S. cerevisiae deletion strains, growth OD

Measured: normalized growth

CC1=C2C(O)C(=O)OC3CC4C(C)(C)C(=O)C=C[C@]4(C)C(CC1)[C@]23C (stereo partly specified)
inactive: locus YAL021C, strain ccr4, hits give low values 1.01 | locus YAL026C, strain drs2, hits give low values 1.02 | locus YAL030W, strain snc1, hits give low values 1.01 | locus YBL061C, strain skt5, hits give low values 1.01 | locus YBR009C, strain hhf1, hits give low values 1 | locus YBR021W, strain FUR4, hits give low values 0.994 | locus YBR023C, strain chs3, hits give low values 1.02 | locus YBR171W, strain sec66, hits give low values 1.01 | locus YBR229C, strain ROT2, hits give low values 1.02 | locus YBR231C, strain swc5, hits give low values 1 | locus YBR279W, strain paf1, hits give low values 1 | locus YCL011C, strain gbp2, hits give low values 1.01 | locus YCL016C, strain dcc1, hits give low values 1.01 | locus YCL029C, strain bik1, hits give low values 1 | locus YCL061C, strain MRC1, hits give low values 1 | locus YCL069W, strain vba3, hits give low values 1 | locus YCR088W, strain abp1, hits give low values 1.01 | locus YDL005C, strain med2, hits give low values 1.02 | locus YDL035C, strain GPR1, hits give low values 1.03 | locus YDL040C, strain nat1, hits give low values 1.01 | locus YDL074C, strain BRE1, hits give low values 1.07 | locus YDL101C, strain DUN1, hits give low values 1.04 | locus YDL134C, strain PPH21, hits give low values 1.04 | locus YDL185W, strain tfp1, hits give low values 1.02 | locus YDL192W, strain arf1, hits give low values 1.02 | locus YDR001C, strain nth1, hits give low values 1 | locus YDR069C, strain doa4, hits give low values 1.02 | locus YDR101C, strain arx1, hits give low values 0.99 | locus YDR137W, strain rgp1, hits give low values 1.12 | locus YDR159W, strain sac3, hits give low values 1.03 | locus YDR162C, strain NBP2, hits give low values 1.04 | locus YDR195W, strain ref2 0.986 | locus YDR297W, strain sur2, hits give low values 1.02 | locus YDR318W, strain mcm21, hits give low values 1.02 | locus YDR334W, strain swr1, hits give low values 1 | locus YDR335W, strain msn5, hits give low values 1 | locus YDR388W, hits give low values 1.02 | locus YDR392W, strain spt3, hits give low values 1.03 | locus YDR502C, strain sam2, hits give low values 1.04 | locus YEL003W, strain gim4, hits give low values 1 | locus YEL037C, strain rad23, hits give low values 1 | locus YEL061C, strain CIN8 (second series), hits give low values 1.01 | locus YER015W, strain faa2, hits give low values 1.01 | locus YER016W, strain bim1, hits give low values 1.02 | locus YER110C, hits give low values 1.02 | locus YER111C, strain swi4, hits give low values 1.02 | locus YER155C, strain BEM2 (second series), hits give low values 1.01 | locus YER155C, strain BEM2, hits give low values 1 | locus YER167W, strain BCK2, hits give low values 1 | locus YFR010W, strain ubp6, hits give low values 1.01 | locus YGL078C, strain dbp3, hits give low values 1.05 | locus YGL086W, strain mad1, hits give low values 1.01 | locus YGL167C, strain pmr1, hits give low values 1.02 | locus YGL173C, strain kem1, hits give low values 1.03 | locus YGL227W, strain vid30, hits give low values 1.01 | locus YGL240W, strain doc1, hits give low values 1 | locus YGL248W, strain PDE1, hits give low values 1.02 | locus YGL253W, strain hxk2, hits give low values 1.02 | locus YGR078C, strain PAC10, hits give low values 1.05 | locus YGR135W, strain pre9, hits give low values 1.07 | locus YGR252W, strain gcn5, hits give low values 1.13 | locus YHR013C, strain ard1, hits give low values 1.04 | locus YHR027C, strain rpn1, hits give low values 1.02 | locus YHR030C, strain SLT2, hits give low values 1.01 and 1.04 | locus YHR079C, strain IRE1 (second series), hits give low values 1.01 | locus YHR079C, strain IRE1, hits give low values 1.02 | locus YHR094C, strain hxt1, hits give low values 1.01 | locus YHR129C, strain ARP1, hits give low values 1.02 | locus YHR142W, strain chs7, hits give low values 1.01 | locus YHR200W, strain rpn10, hits give low values 1.02 | locus YIL066C, strain RNR3, hits give low values 1.02 | locus YIL073C, strain SPO22, hits give low values 1.06 | locus YIL125W, strain kgd1, hits give low values 0.995 | locus YIR030C, strain dcg1, hits give low values 1.02 | locus YJL092W, strain hpr5, hits give low values 1 | locus YJL095W, strain BCK1 (second series), hits give low values 1.01 | locus YJL095W, strain BCK1, hits give low values 1.07 and 1.03 | locus YJL115W, strain asf1, hits give low values 1.01 | locus YJL129C, strain trk1, hits give low values 1.03 | locus YJL134W, strain LCB3, hits give low values 1.01 | locus YJL154C, strain vps35, hits give low values 1.02 | locus YJL164C, strain tpk1, hits give low values 1.01 | locus YJL166W, strain qcr8, hits give low values 1.01 | locus YJL168C, strain set2, hits give low values 1.02 | locus YJL187C, strain SWE1 (second series), hits give low values 1.05 | locus YJL187C, strain SWE1, hits give low values 1.01
